Measured values from PubChem BioAssay.
Unmarked numbers belong to inactive results. For some of these results: Results with a measured potency or affinity are listed apart. Activity calls are given as the source filed them. Unless noted, how the calls were made is not given here.

How the values were obtained:
[1] = antimalarial activity against Dd2 strain (AID 2302;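 active means growth inhibition above 50% at the single 2 µM test dose, taken to imply half-maximal potency below 2 µM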;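 further: 0% = DMSO untreated growth and 100% = chloroquine plus artemisinin killed control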); conditions: P. falciparum Dd2 in RBCs, LDH growth readout, 72 h; at 2 µM; stronger effect = higher value
[2] = HepG2 cytotoxicity, primary screen, cytotoxicity control for P. falciparum antimalarial project, cell-based, ATP luminescence (AID 2303;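 active means inhibition above 50%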;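 further: 0% = DMSO wells and 100% = digitonin-killed cells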); conditions: HepG2 viability, 24-48 h, at 10 µM, stronger effect = higher value
[3] = molecular target: L-lactate dehydrogenase (Plasmodium falciparum (isolate CDC / Honduras)) (UniProt Q27743); test: PfLDH activity inhibition – cell lysate, 3D7 strain, counter-screen for P. falciparum growth inhibition project (AID 2304);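 further: 0% = vehicle and 100% = reference inhibitor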; conditions: P. falciparum 3D7 crude extract, LDH APAD/NBT absorbance; at 2 µM; stronger effect = higher value
[4] = inhibition of 3D7 malaria parasite growth – strain 3D7 (AID 2306);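 further: 0% = DMSO wells and 100% = chloroquine plus artemisinin control wells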; conditions: P. falciparum 3D7 erythrocytic growth, LDH absorbance, 72 h; at 2 µM; stronger effect = higher value
[5] = molecular target: Calcium-dependent protein kinase 1 (Plasmodium falciparum (isolate 3D7)) (UniProt P62344); test: PfCDPK1 kinase inhibitors, biochemical, TCAMS library (AID 1159585; cut-off not given, nearly all actives have IC50 up to about 0.98 µM;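 further: inhibitors leave more ATP so luminescence rises with inhibition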); conditions: recombinant PfCDPK1, Kinase-Glo ATP depletion luminescence
[6] = molecular target: Plasmodium falciparum protein kinase 6 (PK6, PF3D7_1337100) (UniProt Q8IDW1); test: PfPK6 kinase inhibitors, biochemical, TCAMS library (AID 1159586); conditions: recombinant PfPK6, Kinase-Glo ATP depletion luminescence
[7] = molecular target: Protein kinase 7 (PK7), Plasmodium falciparum 3D7 (PF3D7_0213400) (UniProt Q7YTF7); test: inhibition of Plasmodium PK7 catalytic activity – biochemical, TCAMS antimalarial set, Kinase-Glo luminescence (AID 1159587); conditions: recombinant PfPK7, Kinase-Glo ATP depletion luminescence
[8] = molecular target: Calcium-dependent protein kinase 4 (Plasmodium falciparum (isolate 3D7)) (UniProt Q8IBS5); test: PfCDPK4 kinase inhibitors, biochemical, TCAMS library (AID 1159588; cut-off not given, nearly all actives have IC50 up to about 0.91 µM); conditions: recombinant PfCDPK4, Kinase-Glo ATP depletion luminescence
Chain of Calcium-dependent protein kinase 4 (Plasmodium falciparum (isolate 3D7)) (Q8IBS5 whole entry, looked up): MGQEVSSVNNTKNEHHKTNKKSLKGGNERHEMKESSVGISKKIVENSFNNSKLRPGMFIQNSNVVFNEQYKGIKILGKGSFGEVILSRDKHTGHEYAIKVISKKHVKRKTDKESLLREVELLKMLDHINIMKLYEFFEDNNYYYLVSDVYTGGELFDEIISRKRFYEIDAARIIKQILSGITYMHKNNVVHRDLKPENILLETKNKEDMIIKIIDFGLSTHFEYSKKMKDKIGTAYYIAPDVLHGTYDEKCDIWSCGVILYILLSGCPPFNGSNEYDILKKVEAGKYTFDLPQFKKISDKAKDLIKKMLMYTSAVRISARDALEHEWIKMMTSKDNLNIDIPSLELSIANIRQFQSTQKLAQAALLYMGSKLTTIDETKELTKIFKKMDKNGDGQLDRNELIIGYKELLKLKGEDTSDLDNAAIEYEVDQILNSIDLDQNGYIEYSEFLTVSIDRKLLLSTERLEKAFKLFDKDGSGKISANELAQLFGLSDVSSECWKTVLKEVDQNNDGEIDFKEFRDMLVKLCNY

Chain of Calcium-dependent protein kinase 1 (Plasmodium falciparum (isolate 3D7)) (P62344 whole entry, looked up): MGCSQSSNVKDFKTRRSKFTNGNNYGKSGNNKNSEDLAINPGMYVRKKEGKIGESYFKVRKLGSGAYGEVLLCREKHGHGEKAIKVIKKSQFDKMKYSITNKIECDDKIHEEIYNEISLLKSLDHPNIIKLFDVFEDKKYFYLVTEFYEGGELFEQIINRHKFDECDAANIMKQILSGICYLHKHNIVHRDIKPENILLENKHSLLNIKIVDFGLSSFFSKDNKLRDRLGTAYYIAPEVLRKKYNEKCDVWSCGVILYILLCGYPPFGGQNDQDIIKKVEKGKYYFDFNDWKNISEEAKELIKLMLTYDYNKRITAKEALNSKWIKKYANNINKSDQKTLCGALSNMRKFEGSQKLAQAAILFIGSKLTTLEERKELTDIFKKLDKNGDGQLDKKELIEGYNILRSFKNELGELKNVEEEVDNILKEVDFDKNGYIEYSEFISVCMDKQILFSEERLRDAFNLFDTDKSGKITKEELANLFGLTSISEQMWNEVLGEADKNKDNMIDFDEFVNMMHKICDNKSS
Chain of Plasmodium falciparum protein kinase 6 (PK6, PF3D7_1337100) (Q8IDW1 1-305): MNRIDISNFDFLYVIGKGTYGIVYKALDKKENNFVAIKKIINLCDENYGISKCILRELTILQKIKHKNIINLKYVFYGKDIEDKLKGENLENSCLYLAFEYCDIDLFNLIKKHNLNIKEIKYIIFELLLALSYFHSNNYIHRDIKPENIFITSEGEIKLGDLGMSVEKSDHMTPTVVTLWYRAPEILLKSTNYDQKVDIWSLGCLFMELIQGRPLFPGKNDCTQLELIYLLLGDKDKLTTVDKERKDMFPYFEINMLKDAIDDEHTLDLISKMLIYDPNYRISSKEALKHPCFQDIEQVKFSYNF
Chain of Protein kinase 7 (PK7), Plasmodium falciparum 3D7 (PF3D7_0213400) (Q7YTF7 1-343): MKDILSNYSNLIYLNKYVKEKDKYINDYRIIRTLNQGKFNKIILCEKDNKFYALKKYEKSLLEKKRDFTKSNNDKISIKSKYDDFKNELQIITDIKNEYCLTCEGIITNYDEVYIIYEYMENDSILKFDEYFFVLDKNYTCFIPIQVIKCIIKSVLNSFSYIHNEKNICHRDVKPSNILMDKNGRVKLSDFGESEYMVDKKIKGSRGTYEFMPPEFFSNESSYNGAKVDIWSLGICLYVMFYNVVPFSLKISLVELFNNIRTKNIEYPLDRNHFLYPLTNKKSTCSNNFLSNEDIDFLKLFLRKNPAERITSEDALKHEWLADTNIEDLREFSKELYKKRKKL
Chain of L-lactate dehydrogenase (Plasmodium falciparum (isolate CDC / Honduras)) (Q27743 whole entry, looked up): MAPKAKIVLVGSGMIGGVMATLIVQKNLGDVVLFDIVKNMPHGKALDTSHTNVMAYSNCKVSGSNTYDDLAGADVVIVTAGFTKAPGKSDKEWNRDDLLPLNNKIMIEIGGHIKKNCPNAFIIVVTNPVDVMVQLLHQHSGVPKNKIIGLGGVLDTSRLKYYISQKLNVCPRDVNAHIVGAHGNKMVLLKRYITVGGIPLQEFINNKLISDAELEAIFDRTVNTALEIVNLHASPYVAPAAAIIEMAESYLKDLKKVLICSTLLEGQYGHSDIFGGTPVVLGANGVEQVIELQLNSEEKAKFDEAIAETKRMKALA

With `CC(C)CCCC(C)NC[C@@H](O)[C@H](Cc1ccccc1)NC(=O)c1cc(N2CCCC2=O)cc(N(c2ccccc2)S(C)(=O)=O)c1` (stereo not given in full) the growth inhibition [1] was 97% (active), the inhibition [2] was 17% and the inhibition [3] was -5%. For the same compound, the growth inhibition [4] was 99% (active), the outcome [5] was “inactive” and the outcome [6] was “inactive”. For the same compound, the outcome [7] was “inactive” and the outcome [8] was “inactive”.

Compound `CC1CCCCN1Cc1cccc(-c2c[nH]c3nc(NC4CCCC4)ncc23)c1` (stereo not given) has a growth inhibition [1] of 14%, an inhibition [2] of -1% and an inhibition [3] of -2%. The growth inhibition [4] was 93% (active), the outcome [5] was “inactive” and the outcome [6] was “inactive”. For the same compound, the outcome [7] was “inactive” and the outcome [8] was “inactive”.

With `ON=C1c2cc(OCCN3CCCCC3)c(Cl)cc2-c2cc(Cl)c(OCCN3CCCCC3)cc21` the growth inhibition [1] was 98% (active), the inhibition [2] was 99% (active) and the inhibition [3] was 5%. The growth inhibition [4] was 97% (active), the outcome [5] was “inactive” and the outcome [6] was “inactive”. The outcome [7] was “inactive” and the outcome [8] was “inactive”.

`CCOc1ccc(C(=O)Nc2cc3c(c(C(F)(F)F)c2)CCNC3)cc1Cl` gave a growth inhibition [1] of 1%, an inhibition [2] of 4% and an inhibition [3] of -4%. For the same compound, the growth inhibition [4] was 91% (active), the outcome [5] was “inactive” and the outcome [6] was “inactive”. For the same compound, the outcome [7] was “inactive” and the outcome [8] was “inactive”.

Work on `COc1ccc2[nH]cc(C3CCN(CCCCNC(=O)c4ccc(NC(=O)c5ccc(Cl)cc5)cc4)CC3)c2c1` yielded a growth inhibition [1] of 16%, an inhibition [2] of 17% and an inhibition [3] of 3%. The growth inhibition [4] was 98% (active), the outcome [5] was “inactive” and the outcome [6] was “inactive”. The outcome [7] was “inactive” and the outcome [8] was “inactive”.

With `CCCCCCCCCN1CC[C@@H](CCCc2ccnc3ccc(O)cc23)[C@@H](CC)C1` the growth inhibition [1] was 59% (active), the inhibition [2] was 58% (active) and the inhibition [3] was -3%. The growth inhibition [4] was 83% (active), the outcome [5] was “inactive” and the outcome [6] was “inactive”. For the same compound, the outcome [7] was “inactive” and the outcome [8] was “inactive”.

In the case of `Nc1ccc(-c2cnc3[nH]cc(-c4ccc(C(=O)O)cc4)c3c2)cn1`, the growth inhibition [1] is reported as 99% (active), the inhibition [2] is reported as 48% and the inhibition [3] is reported as 1%. For the same compound, the growth inhibition [4] was 97% (active), the outcome [5] was “inactive” and the outcome [6] was “inactive”. The outcome [7] was “inactive” and the outcome [8] was “inactive”.

Compound `COc1cccc(C(=O)Nc2ccc(S(=O)(=O)c3cc4c(cc3OC)CCN(C)CC4)cc2)c1` has a growth inhibition [1] of 3%, an inhibition [2] of -11% and an inhibition [3] of -1%. The growth inhibition [4] was 86% (active), the outcome [5] was “inactive” and the outcome [6] was “inactive”. The outcome [7] was “inactive” and the outcome [8] was “inactive”.

With `CCCc1cccc(C)c1OCCCON1C(N)=NC(N)=NC1(C)C` the growth inhibition [1] was 96% (active), the inhibition [2] was 57% (active) and the inhibition [3] was -2%. The growth inhibition [4] was 95% (active), the outcome [5] was “inactive” and the outcome [6] was “inactive”. The outcome [7] was “inactive” and the outcome [8] was “inactive”.

For `Cn1nc(C(F)(F)F)c(-c2ccc(Br)cc2)c1NC(=O)Nc1ccc(F)cc1F`, the growth inhibition [1] was 99% (active), the inhibition [2] was 16% and the inhibition [3] was 0%. For the same compound, the growth inhibition [4] was 99% (active), the outcome [5] was “inactive” and the outcome [6] was “inactive”. The outcome [7] was “inactive” and the outcome [8] was “inactive”.

`O=C(Nc1cccc(CN2CCCN(Cc3ccc(F)cc3)CC2)c1)c1cc2ccccc2s1` showed a growth inhibition [1] of 36%, an inhibition [2] of 29% and an inhibition [3] of -9%. The growth inhibition [4] was 91% (active), the outcome [5] was “inactive” and the outcome [6] was “inactive”. The outcome [7] was “inactive” and the outcome [8] was “inactive”.

With `CCCN(CCC)C(=O)c1cc(C(=O)N[C@@H](Cc2ccccc2)[C@H](O)CNC2CC2)cc(N2CCCCS2(=O)=O)c1` the growth inhibition [1] was 98% (active), the inhibition [2] was -3% and the inhibition [3] was 0%. For the same compound, the growth inhibition [4] was 100% (active), the outcome [5] was “inactive” and the outcome [6] was “inactive”. The outcome [7] was “inactive” and the outcome [8] was “inactive”.

For `Cc1cccc2[nH]c(-c3ccc(-c4cccc(NC(=O)CN5CCN(C)CC5)c4)s3)nc12`, the growth inhibition [1] was 51% (active), the inhibition [2] was 7% and the inhibition [3] was -3%. For the same compound, the growth inhibition [4] was 96% (active), the outcome [5] was “inactive” and the outcome [6] was “inactive”. For the same compound, the outcome [7] was “inactive” and the outcome [8] was “inactive”.

For `CN(C)CCNC(=O)N1CCCN(c2ncnc3cc(-c4ccc(Cl)cc4)sc23)CC1`, the growth inhibition [1] was 21%, the inhibition [2] was 41% and the inhibition [3] was 4%. For the same compound, the growth inhibition [4] was 98% (active), the outcome [5] was “inactive” and the outcome [6] was “inactive”. The outcome [7] was “inactive” and the outcome [8] was “inactive”.

In the case of `CC(=O)c1sc(Cc2nc3ccccc3s2)nc1C`, the growth inhibition [1] is reported as 88% (active), the inhibition [2] is reported as -13% and the inhibition [3] is reported as 1%. For the same compound, the growth inhibition [4] was 94% (active), the outcome [5] was “inactive” and the outcome [6] was “inactive”. The outcome [7] was “inactive” and the outcome [8] was “inactive”.

In the case of `COc1cc(NC(=O)Nc2cc(C)nc3ccccc23)cc(OC)c1`, the growth inhibition [1] is reported as 57% (active), the inhibition [2] is reported as 5% and the inhibition [3] is reported as -4%. The growth inhibition [4] was 104% (active), the outcome [5] was “inactive” and the outcome [6] was “inactive”. The outcome [7] was “inactive” and the outcome [8] was “inactive”.

With `CC(C)Oc1ccc(CCCON2C(N)=NC(N)=NC2(C)C)cc1` the growth inhibition [1] was 94% (active), the inhibition [2] was 66% (active) and the inhibition [3] was 0%. For the same compound, the growth inhibition [4] was 96% (active), the outcome [5] was “inactive” and the outcome [6] was “inactive”. For the same compound, the outcome [7] was “inactive” and the outcome [8] was “inactive”.

With `Nc1ncc(-c2ccc3[nH]ccc3c2)c2ccc(-c3ccncc3)cc12` the growth inhibition [1] was 100% (active), the inhibition [2] was 42% and the inhibition [3] was -6%. The growth inhibition [4] was 100% (active), the outcome [5] was “inactive” and the outcome [6] was “inactive”. The outcome [7] was “inactive” and the outcome [8] was “inactive”.

In the case of `O=C(Nc1ccc(N2CCN(C(=O)C=Cc3ccccc3)CC2)c(Cl)c1)c1ccc([N+](=O)[O-])o1`, the growth inhibition [1] is reported as 90% (active), the inhibition [2] is reported as 98% (active) and the inhibition [3] is reported as -5%. For the same compound, the growth inhibition [4] was 97% (active), the outcome [5] was “inactive” and the outcome [6] was “inactive”. For the same compound, the outcome [7] was “inactive” and the outcome [8] was “inactive”.

With `O=C(Nc1cc(C(F)(F)F)ccc1-n1cncn1)C1(c2ccccc2)CC1` the growth inhibition [1] was 100% (active), the inhibition [2] was 11% and the inhibition [3] was 3%. For the same compound, the growth inhibition [4] was 100% (active), the outcome [5] was “inactive” and the outcome [6] was “inactive”. The outcome [7] was “inactive” and the outcome [8] was “inactive”.
